# Inconclusive results are not listed. Entries that show only a call come without a potency. Active and inactive are the calls of the source. Calls follow the shape of the dose curve; as a rule, active = well fitted curve in the direction sought with a large enough effect; inconclusive = small, poorly fitted or top-dose-only effect, or another doubt; inactive = no such curve, though single readings can be large; an effect the other way counts as inactive or inconclusive.
# Tests used:
# [1] = molecular target: Pyruvate kinase PKM (Homo sapiens) (UniProt P14618); test: qHTS Assay for Inhibitors of Human Muscle Pyruvate Kinase (AID 958)
# Sequence of Pyruvate kinase PKM (Homo sapiens) (P14618 whole entry, looked up): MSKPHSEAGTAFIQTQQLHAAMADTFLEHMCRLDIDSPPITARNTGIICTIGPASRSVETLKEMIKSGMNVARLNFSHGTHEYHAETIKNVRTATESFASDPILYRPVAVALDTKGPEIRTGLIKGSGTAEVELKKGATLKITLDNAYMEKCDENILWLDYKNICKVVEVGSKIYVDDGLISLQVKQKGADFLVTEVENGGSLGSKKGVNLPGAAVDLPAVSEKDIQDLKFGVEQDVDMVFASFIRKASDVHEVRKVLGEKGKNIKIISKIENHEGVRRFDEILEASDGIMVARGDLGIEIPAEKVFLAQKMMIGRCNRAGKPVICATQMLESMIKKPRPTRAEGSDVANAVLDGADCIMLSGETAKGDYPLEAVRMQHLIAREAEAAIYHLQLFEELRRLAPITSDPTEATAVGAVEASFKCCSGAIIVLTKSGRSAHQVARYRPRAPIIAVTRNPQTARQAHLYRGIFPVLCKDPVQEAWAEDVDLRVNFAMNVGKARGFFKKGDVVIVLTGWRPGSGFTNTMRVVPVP
# Summary of the method: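 Purified human PKM2 (0.1 nM) with 0.5 mM PEP (Km) and 0.1 mM ADP in 50 mM imidazole pH 7.2, KCl, MgCl2, 1 h at room temperature; ATP formed read by coupled luciferase luminescence. Normalized to no-enzyme/110 uM thiadiazolimine inhibition; 0.3 nM enzyme column for activation.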
# [2] = molecular target: Pyruvate kinase (Leishmania mexicana) (UniProt Q27686); test: qHTS Validation Assay for Activators of Leishmania Mexicana Pyruvate Kinase (AID 959)
# Sequence of Pyruvate kinase (Leishmania mexicana) (Q27686 2-499 E452W): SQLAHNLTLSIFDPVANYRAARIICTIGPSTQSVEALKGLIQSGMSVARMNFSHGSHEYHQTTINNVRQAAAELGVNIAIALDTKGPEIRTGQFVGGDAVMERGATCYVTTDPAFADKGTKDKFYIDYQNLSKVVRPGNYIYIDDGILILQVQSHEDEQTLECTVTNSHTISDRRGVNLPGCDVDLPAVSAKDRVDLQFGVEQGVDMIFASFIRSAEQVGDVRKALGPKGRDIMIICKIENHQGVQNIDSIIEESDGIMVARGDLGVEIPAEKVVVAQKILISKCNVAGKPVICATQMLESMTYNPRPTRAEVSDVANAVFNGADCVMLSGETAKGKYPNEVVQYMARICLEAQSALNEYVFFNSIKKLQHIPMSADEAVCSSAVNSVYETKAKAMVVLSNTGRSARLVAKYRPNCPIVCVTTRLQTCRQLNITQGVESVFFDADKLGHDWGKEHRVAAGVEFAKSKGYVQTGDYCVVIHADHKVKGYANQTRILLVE
# Summary of the method: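 Mutant LmPYK (E451W), 0.2 nM, plus 0.5 mM PEP and 0.1 mM ADP in 50 mM imidazole pH 7.2 containing 0.01% Tween 20 and 0.05% BSA. Incubated 1 h at room temperature; luminescence via PKLight, normalized to DMSO.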
# CP237 = test: qHTS profiling for inhibitors of Plasmodium falciparum proliferation (AID 504749); also: nearly all actives have a fitted effect of over 60% in size; also: potency is read from the fitted curve at half-maximal effect; details: P. falciparum in erythrocytes, SYBR Green DNA, 72 h; series mostly up to 28.7 µM
# Summary of the method: (§1)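 Readout was DNA-dye fluorescence from lysed cultures, ex 485/em 535 nm. Parasitized red cells had grown 72 h with compound; data scaled between 0.29 uM artemisinin and DMSO wells and corrected using vehicle-only plates.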
# CP268 = test: as above; details: P. falciparum in erythrocytes, SYBR Green DNA, 72 h; series mostly up to 28.7 µM
# Summary of the method: as §1
# CP286 = test: as above; details: P. falciparum in erythrocytes, SYBR Green DNA, 72 h; series mostly up to 28.7 µM
# Summary of the method: as §1
# CP291 = test: as above; details: P. falciparum in erythrocytes, SYBR Green DNA, 72 h; series mostly up to 28.7 µM
# Summary of the method: as §1
# CP297 = test: as above; details: P. falciparum in erythrocytes, SYBR Green DNA, 72 h; series mostly up to 28.7 µM
# Summary of the method: as §1
# CP315 = test: as above; details: P. falciparum in erythrocytes, SYBR Green DNA, 72 h; series mostly up to 28.7 µM
# Summary of the method: as §1
# HB3 = test: as above; details: P. falciparum in erythrocytes, SYBR Green DNA, 72 h; series mostly up to 28.7 µM
# Summary of the method: as §1
# TAB113 = test: as above; details: P. falciparum in erythrocytes, SYBR Green DNA, 72 h; series mostly up to 28.7 µM
# Summary of the method: as §1
# [3] = molecular target: Ubiquitin carboxyl-terminal hydrolase 1 (Homo sapiens) (UniProt O94782); test: Inhibitors of USP1/UAF1: Pilot qHTS (AID 504865);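 also: rhodamine fluorescence freed from ubiquitin-rhodamine substrate followed over time; top concentration of the series differs between compounds; nearly all actives have a fitted effect of over 35% in size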
# Sequence of Ubiquitin carboxyl-terminal hydrolase 1 (Homo sapiens) (O94782 whole entry, looked up): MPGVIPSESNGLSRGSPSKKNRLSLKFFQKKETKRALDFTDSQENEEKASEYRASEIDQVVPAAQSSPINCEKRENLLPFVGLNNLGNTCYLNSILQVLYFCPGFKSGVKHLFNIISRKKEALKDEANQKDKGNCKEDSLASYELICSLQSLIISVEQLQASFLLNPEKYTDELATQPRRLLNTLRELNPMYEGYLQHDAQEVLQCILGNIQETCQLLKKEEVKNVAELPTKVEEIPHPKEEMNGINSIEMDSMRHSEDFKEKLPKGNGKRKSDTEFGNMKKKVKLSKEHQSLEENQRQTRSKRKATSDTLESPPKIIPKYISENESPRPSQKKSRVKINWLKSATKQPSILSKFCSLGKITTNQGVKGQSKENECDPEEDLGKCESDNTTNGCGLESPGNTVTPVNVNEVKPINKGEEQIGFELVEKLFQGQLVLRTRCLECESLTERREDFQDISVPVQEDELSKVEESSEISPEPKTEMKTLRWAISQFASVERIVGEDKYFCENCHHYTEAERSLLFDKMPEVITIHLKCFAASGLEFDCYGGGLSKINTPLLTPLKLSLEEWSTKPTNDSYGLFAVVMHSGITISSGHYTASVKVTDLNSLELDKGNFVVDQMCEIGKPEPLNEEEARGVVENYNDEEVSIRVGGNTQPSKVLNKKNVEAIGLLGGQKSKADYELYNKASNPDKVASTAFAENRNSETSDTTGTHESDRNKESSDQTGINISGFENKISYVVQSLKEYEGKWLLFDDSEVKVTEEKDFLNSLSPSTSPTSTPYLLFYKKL
# Summary of the method: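 USP1/UAF1 complex at 1 nM preincubated 15 min at room temperature with compound, then Ub-Rho substrate added at 150 nM final. Fluorescence (480/540 nm) read kinetically in 50 mM HEPES pH 7.8, 0.5 mM EDTA, 1 mM TCEP, 0.1 mg/ml BSA, 0.01% Tween-20.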
# TAB109 = test: qHTS profiling for inhibitors of Plasmodium falciparum proliferation (AID 504749); also: nearly all actives have a fitted effect of over 60% in size; also: potency is read from the fitted curve at half-maximal effect; details: P. falciparum in erythrocytes, SYBR Green DNA, 72 h; series mostly up to 28.7 µM
# Summary of the method: as §1
smiles,measurement,setting,value
O=C1O/C(=C\Br)CC[C@@H]1c1cccc2ccccc12,outcome,[1],inactive
N.N.N.N.N.N.N.N.N.N.N.N.N.N.O.O.[Ru].[Ru].[Ru],Potency,[2],inactive
CO/N=C(\C(=O)N[C@@H]1C(=O)N2C(C(=O)[O-])=C(C[N+]3(C)CCCC3)CS[C@@H]12)c1csc(N)n1,Potency,CP237,inactive
same,Potency,CP268,inactive
same,Potency,CP286,inactive
same,Potency,CP291,inactive
same,Potency,CP297,inactive
same,Potency,CP315,inactive
same,Potency,HB3,inactive
same,Potency,TAB113,inactive
C[C@H]1C[C@@H]2[C@H]3CCC4=CC(=O)C=C[C@@]4(C)[C@@]3(Cl)[C@@H](O)C[C@]2(C)[C@]1(OC(=O)c1ccco1)C(=O)CCl,Potency,[3],inactive
same,Potency,TAB109,3550 nM (active)
C[C@@H]1C[C@H]2[C@H]3C[C@@H](F)C4=CC(=O)C=C[C@]4(C)[C@@]3(Cl)[C@@H](O)C[C@@]2(C)[C@@H]1C(=O)COC(=O)C(C)(C)C,Potency,CP291,inactive
same,Potency,CP297,inactive
same,Potency,CP315,inactive
C=C(NC(=O)C(=C)NC(=O)c1csc(C2=N[C@@H]3c4csc(n4)[C@@H]4NC(=O)c5csc(n5)[C@@H]([C@](C)(O)[C@H](C)O)NC(=O)[C@@H]5CSC(=N5)/C(=C/C)NC(=O)[C@@H]([C@H](C)O)NC(=O)c5csc(n5)[C@]3(CC2)NC(=O)[C@@H](C)NC(=O)C(=C)NC(=O)[C@@H](C)NC(=O)[C@@H]([C@@H](C)CC)N[C@H]2C=Cc3c([C@H](C)O)cc(nc3[C@@H]2O)C(=O)O[C@H]4C)n1)C(N)=O,Potency,TAB109,398 nM (active)

# From PubChem BioAssay (NCATS)
